The values that follow come from PubChem BioAssay AID504582 (Broad Institute, 2011).

Among all 340,000 compounds or so, about 2,300 (0.68%) were called active. Shown is part of a subset that was picked to be rich in actives. A number with no mark means an inactive call. Rule as the data show it: active = growth rescue above about 28% (passing the limit was not always enough); inconclusive = no clear call, values can overlap the other calls.

A short description of this experiment: rescue of yeast from PfHsp40 toxicity, primary screen, S. cerevisiae, ATP luminescence (AID 504582).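 Also: yeast W303a lacking pdr1 and pdr3 grown in galactose medium; growth measured after three days at 30 °C.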 To be noted: S. cerevisiae expressing PfHsp40, growth rescue, at 12.5 µM, active compounds read high.
For the molecule `O=C(/C=C/c1ccccc1)Oc1coc(CSc2ncccn2)cc1=O`, the growth rescue was 1.58%.
For the molecule `O=C(c1cn(-c2ccccc2)nc1-c1cccnc1)N1CCN(S(=O)(=O)c2ccccc2F)CC1`, the growth rescue was -0.533%.
As for `COc1ccc(NS(=O)(=O)c2cc(NC(=O)c3ccc(S(=O)(=O)N(C)C)cc3)ccc2N2CCOCC2)cc1`, the growth rescue is 0.23%.
As for `Cc1[nH]c2c(C(=O)N3CCCC(CCC(=O)NCc4ccccc4F)C3)cccc2c1C` (centres undefined), the growth rescue was 1.34%.
Next, `O=C(c1ccc(-c2ccccc2)cc1)C1CCCN(C(=O)c2cncs2)C1` (centres undefined): 373% (active); `COc1cccc(Oc2ccc(N)cc2)c1`: 1.74%; `CCc1ccc(C(=O)NNC(=O)C2CCN(c3ncnc4sc(C)c(C)c34)CC2)cc1`: 4.88%.
With `CC(=O)c1ccc(NC(=O)c2ccc(-n3cncn3)c([N+](=O)[O-])c2)cc1`, the growth rescue was 0.873%.
In the case of `COc1ccc(NC(=O)/C(Cl)=C(/Cl)S(=O)Cc2ccc(C)cc2)cn1` (centres undefined), the growth rescue is 278% (active).
`CCc1ccc(OCC(=O)OCC(=O)c2c(N)n(C)c(=O)n(C)c2=O)cc1`: the growth rescue is 1.51%.
With `Cc1cc(C)n(CC(O)COc2ccc(C(C)(C)C)cc2)n1` (centres undefined) the figure was 0.193%.
With `COc1cccc2c(=O)n(CC(=O)N3CCCCCC3)ccc12` the figure was -0.593%.
Next, `CC(C)NC(=O)N1CCN(c2ccncc2S(=O)(=O)N2CCCCC2)CC1`: -0.643%.
For the molecule `COC(=O)Cc1cc(=O)n(-c2nc3ccccc3s2)[nH]1`, the growth rescue is 103% (active).
Turning to `O=C(NCCCN1CCCC1=O)c1ccc(S(=O)(=O)Nc2ccccc2)cc1`, the growth rescue was -0.823%.
With `O=C(OCCN=C1NS(=O)(=O)c2ccccc21)c1cccc([N+](=O)[O-])c1` the figure was 0.884%.
With `CSCCC(NC(=O)COc1ccccc1)C(=O)OCCOc1ccc(Br)cc1` (centres undefined) the figure was -0.924%; with `COc1cnc(-c2ccccn2)nc1Oc1ccc(C(C)(C)C)cc1`, 162% (active).
In the case of `O=C(NCCCn1ccnc1)c1cc(-c2ccccc2)on1`, the growth rescue is -0.876%.
With `CC1(C)C2CCC1(C)C(OC(=O)CCn1ccnc1)C2` (centres undefined) the figure was -1.93%.
With `CCN1CCN(C(=O)CN(C)S(=O)(=O)c2ccc3ccccc3c2)CC1`, the growth rescue is -0.824%.
With `Nc1ccccc1SC(C[N+](=O)[O-])c1ccccc1` (centres undefined) the figure was 33.7% (active); with `Cc1cc(C(=O)CCC(=O)NNC(=O)c2ccccc2O)c(C)s1`, -0.863%; with `CCOC(=O)Nc1ccc2c(c1)N(C(=O)CCCl)c1ccccc1[S@]2=O`, 1.15%.
With `COc1ccc(-c2cc(=O)oc3cc(OC(C)C(=O)Nc4ccc(CN5CCOCC5)cc4)ccc23)cc1` (centres undefined) the figure was 0.401%.
Take `O=C(O)c1cc2c(cc1NC(=O)c1c(F)cccc1Cl)OCCCO2`: the growth rescue was -1.32%.
For the molecule `Cc1ccc(S(=O)(=O)NCC(=O)N(CC(=O)NC(C)(C)C)Cc2cccs2)cc1`, the growth rescue is -1.96%.
Next, `CN(C(=O)c1ccc(NC(=O)Cc2cccc(NC(=O)C3CCN(C(=O)c4ccccc4)CC3)c2)cc1)C1CC1`: -0.0305%; `COC(=O)C1(C)NC(c2ccccc2OC)C2C(=O)N(c3ccccc3)C(=O)C21` (centres undefined): -1.44%.
Next, `COC(=O)[C@@H]1C[C@@]2(O)[C@H](O)[C@H](O)[C@H](O)C[C@H]2N1Cc1ccc(C(C)(C)C)cc1`: 29% (active); `O=C(NCCc1ccccc1)Oc1ccc(Cl)cc1`: -0.082%.
With `CCN(CC)CCCNC(=O)CCn1nc(-c2ccc(Cl)cc2)ccc1=O` the figure was -0.666%; with `O=C(OCc1ccc(-c2ccccc2)cc1)c1cccc(O)c1`, 179% (active).
`Cc1cc(NC(=O)CSc2nc(=O)cc(N)n2-c2ccc(F)cc2)no1`: the growth rescue is -0.428%.
Next, `Cc1ccsc1-c1nc(CSCC(=O)NCCN2CCCC2)c(C)o1`: 35.6% (active); `Cc1cccnc1NC(=O)Cn1c(=O)oc2ccccc21`: 0.888%.
Consider `S=C(NCCC1=CCCCC1)Nc1ccccc1`, for which the growth rescue was 9.46%.
As for `CCOC(=O)c1csc(CCNC(=O)c2oc3c(Cl)cc(C)cc3c2C)n1`, the growth rescue was -0.607%.
With `CCCC1OC23CCCCC2C(C#N)(C#N)C1(C#N)C(=N)O3` (centres undefined), the growth rescue is -1.17%.
`Cc1ccc(NN=Nc2nc3c([nH]2)c(=O)n(C)c(=O)n3C)cc1`: the growth rescue is -0.566%.
Next, `C=CCN1CC(C)/C(=N\O)CC1C` (centres undefined): -0.962%; `Oc1c(CN2CCCC2)cc(COCc2ccccc2)c2cccnc12`: 281% (active).
Next, `CCCNC(=O)CCc1c(C)nc2c(c(C)nn2-c2ccc(C)cc2)c1C`: 1.12%; `Cc1noc(C)c1COc1ccc(C(=O)NCCOc2ccccc2)cc1`: 0.221%.
Consider `O=C(Nc1cccc([N+](=O)[O-])c1)Nn1cnnc1`, for which the growth rescue was 0.084%.
As to `CC1CCCN(CC(O)COCc2ccccc2)C1` (centres undefined), the growth rescue is -0.272%.
With `CN(CCOc1ccc(Br)cc1)CC(=O)Nc1cccc(S(=O)(=O)NC2=NCCC2)c1` the figure was -0.17%.
Next, `COc1ccc(C2COC(=O)C2=N)c(NC(=O)c2ccccc2)c1` (centres undefined): -1.79%; `COC(=O)[C@@H]1C[C@@]2(O)[C@@H](O)[C@@H](O)[C@@H](O)C[C@H]2N1Cc1ccc(C)s1`: -0.441%.
Turning to `Cc1c(Cl)c([N+](=O)[O-])nn1Cc1ccc(C(=O)N/N=C\c2cc(Cl)ccc2O)o1`, the growth rescue was 29.8% (active).
As to `Cn1c(=O)n(C)c2cc(CNc3ccc(N4CCOCC4)c(C(=O)O)c3)ccc21`, the growth rescue is -0.489%.
With `COc1ccc(/C=C(\C#N)c2c[nH]c3ccccc23)cc1` the figure was 509% (active).
Next, `COc1ccc(N2C(=O)/C(=C\c3ccco3)N=C2SCC(N)=O)cc1Cl`: -0.407%; `CC(C)C[C@@H](COc1ccccc1)N1CCN(CC(C)C)CCC1=O`: 0.09%; `COc1ccc(OCC(O)CNC(=O)Nc2ccc(Cl)cc2)cc1` (centres undefined): -1.02%.
Next, `O=C(c1noc2c1CCCC2)N1CCc2ccccc2C1`: -0.161%; `Cc1ccc(-n2c(C)nnc2SCC(=O)NC2CC2)cc1`: 0.655%.
For the molecule `COc1cc(C=NNC(=O)c2cccnc2)ccc1OC(=O)c1ccccc1F`, the growth rescue is 1.77%.
With `COc1ccc(C(=O)COC(=O)COc2ccc(C)c(C)c2)cc1` the figure was 0.0365%.
